From PubChem BioAssay AID602143 (Vanderbilt Specialized Chemistry Center, 2011)
Active and inactive are the calls of the source. No stated cut-off is given here; in the data, active means remaining activity below about 50%; inactive means the rest.

molecular target: Phospholipase D2 (Homo sapiens) (UniProt O14939); assay: cellular phospholipase D2 activity inhibition – cell-based, HEK293, single concentration (AID 602143); details: HEK293 cellular PLD2 activity, percent of control; stronger effect = lower value;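 further: tested at 200 nM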
Sequence (O14939 whole entry, looked up): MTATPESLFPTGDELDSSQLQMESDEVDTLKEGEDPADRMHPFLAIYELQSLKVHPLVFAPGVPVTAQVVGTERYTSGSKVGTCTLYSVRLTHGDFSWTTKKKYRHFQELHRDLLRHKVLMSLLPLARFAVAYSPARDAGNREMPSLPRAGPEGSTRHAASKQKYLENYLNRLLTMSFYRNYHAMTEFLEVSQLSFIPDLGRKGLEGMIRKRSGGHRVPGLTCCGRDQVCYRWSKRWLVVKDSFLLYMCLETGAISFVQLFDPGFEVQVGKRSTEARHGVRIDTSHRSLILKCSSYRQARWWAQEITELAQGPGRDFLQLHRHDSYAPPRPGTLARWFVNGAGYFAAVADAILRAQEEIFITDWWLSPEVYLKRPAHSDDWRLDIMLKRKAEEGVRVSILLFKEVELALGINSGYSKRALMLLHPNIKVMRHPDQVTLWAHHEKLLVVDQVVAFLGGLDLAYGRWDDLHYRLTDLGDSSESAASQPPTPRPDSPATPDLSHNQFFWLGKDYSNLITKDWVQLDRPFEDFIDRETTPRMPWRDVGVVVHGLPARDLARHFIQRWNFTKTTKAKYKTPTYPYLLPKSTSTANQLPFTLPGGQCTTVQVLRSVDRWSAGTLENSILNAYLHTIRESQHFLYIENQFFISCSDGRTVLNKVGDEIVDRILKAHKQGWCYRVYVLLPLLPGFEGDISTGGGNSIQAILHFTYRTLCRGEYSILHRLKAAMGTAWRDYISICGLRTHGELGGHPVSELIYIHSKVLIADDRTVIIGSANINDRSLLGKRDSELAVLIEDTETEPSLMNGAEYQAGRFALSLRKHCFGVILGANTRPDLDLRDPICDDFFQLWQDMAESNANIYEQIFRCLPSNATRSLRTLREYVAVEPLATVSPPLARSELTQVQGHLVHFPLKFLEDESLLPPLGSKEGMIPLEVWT
Sequence (O14939 whole entry, looked up): as above

Row | SMILES | remaining activity
1 | O=C1c2ccccc2C(=O)N1CCCNCc1ccccn1 | 116% (inactive)
2 | O=C(NCCN1CCC(n2c(=O)[nH]c3ccccc32)CC1)c1cnccn1 | 139% (inactive)
3 | O=C1c2ccccc2C(=O)N1CCN1CCC(n2c(=O)[nH]c3cc(Cl)ccc32)CC1 | 90.8% (inactive)
4 | O=C(Cc1ccc2ccccc2c1)NCCN1CCC(n2c(=O)[nH]c3ccccc32)CC1 | 112% (inactive)
5 | O=C(NCCN1CCC2(C=Cc3ccccc32)CC1)[C@H]1C[C@@H]1c1ccccc1 | 130% (inactive)
6 | O=C1c2ccccc2C(=O)N1CCCN1CCC(c2nc3ccccc3[nH]2)CC1 | 82.5% (inactive)
7 | O=C(CCN1CCC(n2c(=O)[nH]c3ccccc32)CC1)NCc1ccc(Cl)cc1 | 85.2% (inactive)
8 | O=C1c2ccccc2C(=O)N1CCN1CCC(n2c(=O)[nH]c3ccccc32)CC1 | 87.7% (inactive)
9 | Cc1ccc(C(=O)NCCN2CCN(c3ncccn3)CC2)cc1 | 85.6% (inactive)
10 | O=C(NCCN1CCN(c2ccncc2)CC1)c1ccccc1-c1ccccc1 | 83.2% (inactive)
11 | C[C@@H](CN1CCC(n2c(=O)[nH]c3cc(-c4cccnc4)ccc32)CC1)NC(=O)[C@H]1C[C@@H]1c1ccccc1 | 72.1% (inactive)
12 | O=C(NCCN1CCC(n2c(=O)[nH]c3cc(Cl)ccc32)CC1)c1ccc(Cl)cc1 | 56.9% (inactive)
13 | O=C(c1ccc(Cl)cc1)N1CCC2(CC1)C(=O)NCN2c1ccccc1 | 69.9% (inactive)
14 | C[C@H](CN1CCC2(CC1)CNCc1ccccc12)NC(=O)c1cnc2ccccc2c1 | 100% (inactive)
15 | O=c1[nH]c2ccccc2n1C1CCN(CCNC(=S)Nc2cccc3ccccc23)CC1 | 100% (inactive)
16 | CS(=O)(=O)N1CC2(CCN(CCNC(=O)c3ccc4ccccc4c3)CC2)c2ccccc21 | 84.2% (inactive)
17 | O=C(NCCN1CCC(n2c(=O)[nH]c3cc(I)ccc32)CC1)C1CC1c1ccccc1 (stereo not given) | 57.2% (inactive)
18 | O=C(NCCN1CCC(n2c(=O)[nH]c3cc(I)ccc32)CC1)c1ccc(Cl)cc1 | 36.7% (active)
19 | C[C@H](CN1CCC(n2nnc3ccccc32)CC1)NC(=O)c1cnc2ccccc2c1 | 68.5% (inactive)
20 | O=C(NCCN1CCC(n2c(=O)[nH]c3ccccc32)CC1)c1ccc(Cc2ccccc2)cc1 | 72.9% (inactive)

Row | SMILES | remaining activity
21 | C[C@@H](CN1CCC(n2c(=O)[nH]c3cc(-c4ccccc4)ccc32)CC1)NC(=O)[C@H]1C[C@@H]1c1ccccc1 | 79.2% (inactive)
22 | C[C@@H](CN1CCC(n2c(=O)[nH]c3ccccc32)CC1)NC(=O)c1cc2ccccc2[nH]1 | 0.434% (active)
23 | O=C(NCCN1CCC(n2c(=O)[nH]c3ccccc32)CC1)c1cccc(Cl)n1 | 75.4% (inactive)
24 | C[C@@H](CN1CCC(n2c(=O)[nH]c3ccc(F)cc32)CC1)NC(=O)c1ccc(F)cc1 | 66.8% (inactive)
25 | O=C1Cc2cc(CCN3CCN(c4nsc5ccccc45)CC3)c(Cl)cc2N1 | 105% (inactive)
26 | O=C(NCCN1CCC2(C=Cc3ccccc32)CC1)c1cnc2ccccc2c1 | 92.4% (inactive)
27 | O=C(NCCN1CCC(n2c(=O)[nH]c3ccccc32)CC1)c1cnc2ccccc2n1 | 87.4% (inactive)
28 | O=C(NCCN1CCN(c2ccncc2)CC1)c1ccc(F)cc1O | 112% (inactive)
29 | CC1(C)[C@@H]2CC[C@@]1(CS(=O)(=O)NCCN1CCC(n3c(=O)[nH]c4ccccc43)CC1)C(=O)C2 | 79.6% (inactive)
30 | C[C@@H](CN1CC=C(n2c(=O)[nH]c3ccccc32)CC1)NC(=O)[C@H]1C[C@@H]1c1ccccc1 | 74.4% (inactive)
31 | O=C(NCCN1CCN(c2ncccn2)CC1)c1ccc(Cl)cc1 | 106% (inactive)
32 | O=C(NCCN1CCC(c2nc3ccccc3[nH]2)CC1)c1ccc2ccccc2c1 | 95.1% (inactive)
33 | C[C@H](CN1CCC2(CC1)CNc1ccccc12)NC(=O)c1cnc2ccccc2c1 | 104% (inactive)
34 | O=C(CCc1ccccc1)NCCN1CCC(n2c(=O)[nH]c3ccccc32)CC1 | 80.7% (inactive)
35 | O=C(NCCN1CCN(c2ccncc2)CC1)c1cc2cc(F)ccc2[nH]1 | 65.5% (inactive)
36 | Cn1c(C(=O)NCCN2CCN(c3ccncc3)CC2)cc2ccccc21 | 109% (inactive)
37 | Nc1ccc(C(=O)NCCN2CCC(n3c(=O)[nH]c4ccccc43)CC2)c(F)c1 | 60.4% (inactive)
38 | C[C@@H](CN1CCC(n2c(=O)[nH]c3ccccc32)CC1)NC(=O)COc1ccccc1 | 88.2% (inactive)
39 | C[C@@H](CN1CCC(n2c(=O)[nH]c3ccccc32)CC1)NC(=O)Cc1cccs1 | 99.6% (inactive)
40 | C[C@@H](CN1CCC2(C=Cc3ccccc32)CC1)NC(=O)c1ccc2ccccc2c1 | 147% (inactive)
